# Rows were chosen to be rich in hits. Some 4.6% of all compounds tested hit in one or more screens of this group.
# Vaccinia mCherry – inhibitors of vaccinia virus infection (mCherry reporter signal) | Vaccinia virus mCherry reporter infection, fluorescence | Potency, µM (highest dose often 36.5 µM), for inactives: at the highest dose activity change, negative = inhibition, actives largely listed as inhibitors | hit rate 0.63% among 310,000 | AID 720579; calls by dose curve; tested in A549 cells; also: nearly all actives have a fitted effect of over 35% in size
# LASV entry inh – inhibitors of Lassa virus binding or cell entry; Lassa virus pseudotype entry inhibition, cell reporter; Potency, µM (series often up to 37.9 µM), inactives show top-dose activity change, negative = inhibition, most hits filed as inhibitors; hit rate 1.2% among 300,000; AID 540256; calls by dose curve; tested in HEK293 cells; also: nearly all actives have a fitted effect of over 50% in size
# Marburg entry inh – blocks Marburg virus binding to or entry into cells | Marburg virus pseudotyped entry inhibition, cell reporter | Potency, µM (doses to about 37.8 µM), without a hit: at the top dose activity change, negative = inhibition, hits mostly inhibitors | hit rate 1.8% among 300,000; calls by dose curve; tested in HEK293 cells
# HCV inhibitor – blocks hepatitis C virus. Huh7.5.1 HCVcc-Cre infection, luciferase reporter, 44 h. Potency, µM (series often up to 41.8 µM), without a hit: at the top dose activity change, negative = inhibition, hits mostly inhibitors. hit rate 3.4% among 340,000. AID 651820; active = well fitted inhibition curve with a large enough effect; inconclusive = small, poorly fitted or top-dose-only effect, or another doubt; inactive = no such curve, though single readings can be large or run the other way
#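 Cells seeded at 1,000/well and cultured 4 h, then compounds added followed by HCVcc-Cre virus (~0.5 moi). After 44 h further culture, luciferase substrate was added, plates held 15 min at room temperature, and luminescence read for 15 sec.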
# VACV Venus inh – vaccinia inhibition (Venus reporter); Vaccinia virus Venus reporter expression, fluorescence; Potency, µM (series often up to 36.5 µM), for inactives: at the highest dose activity change, negative = inhibition, most hits filed as inhibitors; hit rate 0.46% among 330,000; AID 720580; calls by dose curve; tested in A549 cells; also: nearly all actives have a fitted effect of over 30% in size
# * marks the source's active call; other numbers are inactive results; i = inactive; ? = inconclusive; · = not tested or not shown; [ ] = remark or other dose. % is scaled to controls: 0 for no effect and ±100 for the full control effect; potency is read from the fitted curve at half-maximal effect.
SMILES,Vaccinia mCherry,LASV entry inh,Marburg entry inh,HCV inhibitor,VACV Venus inh
O=C(NNC(=O)c1ccccc1OCc1ccc(F)cc1)c1ccccc1O,?,?,?,6.31µM*,?
Cc1ccc(S(=O)(=O)c2cccc(S(=O)(=O)N3CCCC3)c2)cc1S(=O)(=O)N1CCCC1,·,?,?,15.8µM*,·
CCCN(CCC)c1nc(Cl)nc(NCCN2CCOCC2)n1,i,·,·,14.1µM*,-14.4%
CCOc1ccc(NC(=O)CCS(=O)(=O)c2ccc(Br)s2)cc1,-2.1%,?,6.6%[46.1 µM],·,0.9%
CN(C)S(=O)(=O)c1cc(NC(=O)CSc2nn(-c3ccc(Cl)cc3)c(=S)s2)ccc1Cl,?,?,?,6.31µM*,?
CC1(C)CC(=O)c2cc(C(=O)Nc3ccc(Br)cc3)c(=O)[nH]c2C1,-1.2%,1.6%[46.1 µM],?,·,-3.2%
Cc1ccc(NC(=O)c2nnn(CC(=O)Nc3ccccc3)c2N)cc1C,-11.8%,-16.6%,11.2µM*,?,-21.0%
COc1ccc(-c2nnc(SCC(=O)N3CCOCC3)o2)cc1,·,-12.0%,-5.2%,0.2%,-7.9%
O=C(c1cc(-c2ccc(Br)cc2)n[nH]1)N1CCN(S(=O)(=O)c2ccc(Br)s2)CC1,-26.3%,?,·,·,-21.3%
CC(C)(C)NC[C@H](O)COc1cccc2c1CCCC2=O,-0.1%,·,·,11.9%,-9.4%
COC(=O)/C(C#N)=C/c1c(N2CCN(c3ccccc3)CC2)nc2ccccn2c1=O,-4.1%,17.5%[46.1 µM],-29.1%[46.1 µM],-0.8%,-4.9%
CN1CCN(C(c2cccc(C(F)(F)F)c2)c2nnnn2Cc2ccccc2)CC1 (stereo unspecified),-9.8%,?,14.6µM*,?,-22.3%
COc1ccc(NC(=O)c2ccccc2NC(=O)c2ccco2)c(OC)c1,-19.4%,25.3%,2.6%,-5.5%,-11.6%
Cc1cc(C(=O)NCc2cc(C)n(C)n2)sc1-c1ccccc1,-10.5%,-28.5%,?,3.98µM*,-23.8%
O=C(c1cc2c(s1)-c1ccccc1S(=O)(=O)C2)N1CCN(Cc2ccccc2)CC1,?,·,-1.8%,10µM*,?
CC(=O)c1cccc(NS(=O)(=O)c2cccc(S(=O)(=O)c3ccc(Br)cc3)c2)c1,-25.4%,-25.4%[46.1 µM],·,·,-12.8%
CN(C)C(CNC(=O)c1ccccc1OCc1ccc(Cl)cc1)c1ccco1 (stereo unspecified),?,?,?,17.8µM*,-15.1%
O=C(Nc1ncc(Cc2cccc(C(F)(F)F)c2)s1)c1ccc(-c2cccc([N+](=O)[O-])c2)o1,?,?,15.8µM*,?,-28.3%
O=C(c1ccccn1)N(Cc1ccco1)C1(C(=O)NC2CCCC2)CCCCC1,-3.6%,6.9%,-12.0%,?,-2.6%
Oc1ccccc1-c1cc(-c2ccccc2Cl)[nH]n1,?,10µM*,-16.3%,-22.7%,?
COc1ccc(C2/C=C\CN(C(=O)CC(C)(C)C)CC(=O)N2Cc2ccc(F)cc2)cc1 (stereo unspecified),-14.6%,·,·,5.01µM*,-9.6%
CC(=O)Nc1ccc(/C=C2\C=Cc3ccccc32)cc1,-13.6%,·,·,·,-22.3%
COC(=O)C=C1CCC2C3CCC4=CC(=O)C(Br)CC4(C)C3C(=O)CC12C (stereo unspecified),-5.4%,?,11.2µM*,?,-12.3%
CCCOc1ccc(C(F)(F)F)cc1NS(=O)(=O)c1ccc(Cl)nc1,11.2µM*,5.1%,-17.7%[46.1 µM],-3.3%,?
NC(=S)N/N=C1\CC(n2nnnc2-c2ccccc2)C2COC1O2 (stereo unspecified),·,·,·,14.9%,·
SMILES,Vaccinia mCherry,LASV entry inh,Marburg entry inh,HCV inhibitor,VACV Venus inh
CC(=O)N1CCC2(CC1)OC(=O)C(C)=C2C(=O)NCc1ccc(Cl)cc1,-6.4%,-0.7%[46.1 µM],·,·,-15.1%
COC(=O)C1CCN(Cc2ccc3c(c2)CN(C(=O)c2cc4ccccc4n2C)CCO3)CC1,-11.9%,·,·,·,-4.8%
COc1cc(CNC(C)(C)C)cc(Br)c1OCc1cccs1,i,?,?,20µM*,-18.8%
Cc1c2c(n3c(nc4ccccc43)c1C#N)N(CCCN(C)C)CC2,-15.2%,13.2%,?,?,-26.1%
CCC(=O)N[C@@H]1c2ccccc2C2(CCN(Cc3ccccn3)CC2)[C@H]1OC,i,·,·,·,-8.6%
CC(C)(O)C#Cc1ccc(CN2CCc3nnc(CCNC(=O)c4ccco4)n3CC2)cc1,-9.8%,·,·,·,-1.4%
COc1ccc(NC(=O)Cc2ccc(Cl)cc2)cc1NC(=O)c1ccco1,·,-25.7%,-0.1%,10µM*,·
CCOc1ccc(C2=Nn3c(nnc3-c3ccc(OC)cc3)SC2)cc1,·,?,5.17µM*,?,·
O=[N+]([O-])c1nn(-c2ccc3c(c2)OCCO3)n(O)c1=Nc1ccc(Cl)cc1,-28.7%,?,?,7.08µM*,-21.1%
Cc1ccccc1CSc1nc2c([nH]c3ccccc32)c(=O)n1-c1ccccc1,-8.1%,25.6%[46.1 µM],·,·,-27.3%
COc1ccc(CCNC(=O)c2c(C)oc3ncn(C)c(=O)c23)c(OC)c1,-18.7%,5.5%[46.1 µM],·,·,-14.0%
CN1C(=O)C2(N=c3ccccc3=N2)c2ccccc21,3.4%,9.1%,?,11.2µM*,4.6%
Cc1ccc(C(=O)Nc2cccnc2Cl)cc1Cl,-18.3%,?,?,-6.3%,-4.3%
Nc1nc(-c2ccc(NC(=O)c3ccco3)cc2)cs1,?,?,5.01µM*,?,?
COc1cccc(C(=O)NC(C)c2cccc3ccccc23)c1OC (stereo unspecified),-5.1%,?,5.62µM*,-26.5%,-1.0%
COc1ccccc1-c1sc2ccccc2c1-c1ccc(OCCN2CCOCC2)cc1,-11.5%,·,·,?,-18.6%
CN(C)CCNc1cc(-c2ccncc2)nc2ccccc12,i,-12.3%[46.1 µM],6.31µM*,-1.7%,-22.2%
c1ccc(-c2cn3nc(-c4ccccc4)cnc3n2)cc1,i,?,-4.1%,10.3%,-11.9%
CC(C)Nc1nc(Cl)nc(N(C#N)CN2C(=O)c3ccccc3C2=O)n1,?,?,2.51µM*,?,?
COc1cc2[nH]c(=O)n(CCCC(=O)NCCc3ccccc3)c(=O)c2cc1OC,-26.0%,1.41µM*,?,?,-20.9%
Cc1ccc(NC(=O)CSc2nc3ccccc3n2CC(=O)N2CCC(C)CC2)cc1C,-13.8%,?,·,·,-18.9%
Oc1ccc2ccccc2c1/C=N/Nc1ccccc1,-5.4%,-12.7%,-3.1%,-14.7%,-5.2%
COc1cccc(CNC(=O)c2cc(-c3cccc(OC)c3)n[nH]2)c1,-7.9%,-1.3%[46.1 µM],·,·,-3.1%
Cc1ccc(C)c(OCC(O)CN2C(C)CCCC2C)c1 (stereo unspecified),-25.0%,?,?,12.6µM*,-15.9%
COc1ccc(Nc2c3c(nc4ccccc24)CCCC3)cc1OC,?,-24.4%,8.91µM*,?,-7.8%
O=C(NC1CC1)c1sc2ccccc2c1Cl,-14.3%,10.4%[46.1 µM],?,-7.1%,-2.3%
COc1ccccc1N1CCN(Cc2cc(=O)oc3cc(C)ccc23)CC1,10.3%,?,·,·,-9.7%
O=C(c1cccnc1)c1cc2ccccc2[nH]1,-6.6%,-2.0%,10.5%,27.4%,-2.2%
C=C1C(=O)O[C@H]2[C@H]1[C@H](OC(=O)/C(C)=C\C)C[C@]1(CO1)[C@@H]1[C@H](OC(C)=O)C=C(C)[C@]21O,i,-24.5%[46.1 µM],?,-31.1%,0.7%
CC(=O)Nc1ccc(S(=O)(=O)Nc2cccc(-c3ccc(N4CCC(C)CC4)nn3)c2)cc1,-25.7%,11.2µM*,·,·,-26.4%
